Our source for the Inhibition values is ChEMBL document CHEMBL1157539, “Thousands of chemical starting points for antimalarial lead identification” (Nature, 2010).

SMILES strings stand for the structures.

The assay concerns HepG2. The assay can be described thus: GSK_TCMDC: Percent inhibition of human HepG2 cell line. Test compounds present at 10uM. The class given is functional.
On to `Brc1ccc(Nc2nc3ccccc3nc2Nc2ccc(Br)cc2)cc1`, for which the Inhibition is reported as 18%.

The compound `O=C(NCCN1CCCCC1)c1ccc(Nc2nccc(Nc3ccc(Oc4ccccc4)cc3)n2)cc1` showed an Inhibition of 58%.

Compound `COc1cccc(-c2cc(C(=O)NC3CCC(N4CCC(c5ccccc5C)CC4)CC3)[nH]n2)c1` (centres undefined) yielded an Inhibition of 60%.

`COc1cc(CCOc2c(C)nc(N)nc2N)cc(OC)c1OC.Cl` showed an Inhibition of 59%.

As to `CN1CCN(Cc2cccc(Nc3nccc(Nc4ccc(Oc5ccccc5)cc4)n3)c2)CC1`, the Inhibition is 30%.

The compound `O=C(/C=C/c1ccc(Cl)c(Cl)c1)NC1CCC(CN2CCC(c3nc4ccccc4s3)CC2)CC1` (centres undefined) registered an Inhibition of 50%.

Regarding `Cc1cccc2nc(-c3ccc(-c4ccc(NC(=O)Nc5ccc(Cl)c(Cl)c5)cc4)cc3)[nH]c12`, the Inhibition is 37%.

In turn, `CCCCN1C(=N)NC(c2ccccc2)(c2ccccc2)C1=O` came in with an Inhibition of 19%.

`Cc1cc(N[C@@H](Cc2ccccc2)C(=O)NCCOc2ccccc2)nc(NCCc2ccccc2)n1.O=C(O)C(F)(F)F` gave an Inhibition of 12%.

Turning to `O=C(Cn1c(CCc2cccc(F)c2F)cc(=O)c2cccnc21)N(CCCn1ccnc1)Cc1ccc(-c2ccc(C(F)(F)F)cc2)cc1`, the Inhibition amounted to 38%.

As for `COc1cc2ncnc(Nc3ccc(OCc4ccccc4)c(OCc4ccccc4)c3)c2cc1OC.Cl`, the Inhibition came to 4%.

As to `Oc1cccc2ccc(Nc3ccccn3)nc12`, the Inhibition is recorded as 72%.

`Cc1ccc(C)c(Cn2ccc3nc(N)nc(N)c32)c1` yielded an Inhibition of 65%.

`COC(=O)c1cc(OC2CCOC2=O)cc2c1OC(C)(C)O2` (centres undefined) showed an Inhibition of 6%.

In the case of `CNC(=O)Cc1ccc(C(=O)Nc2cccc(-c3ccc(-c4nc5cccc(C)c5[nH]4)s3)c2)cc1`, the Inhibition was 66%.

`CC(C)CC(=O)N1CCNC[C@@H]1C(=O)NCCSCc1c(F)cccc1Cl.O=C(O)C(F)(F)F` yielded an Inhibition of 1%.

`CN(C)CCOc1cc(NC(=O)Nc2ccc(-c3ccccc3)cc2)ccc1I`: the Inhibition is reported as 9%.

Compound `CCC(O)(C#Cc1c(C)nc(N)nc1N)CC` registered an Inhibition of 63%.

Take `COc1cccc(Nc2nc(N)c3ccccc3n2)c1.Cl`: the Inhibition stood at 18%.

With `CC(C)[C@H](NC(=O)c1ccc(O)c(-c2ccc(Cl)c(Cl)c2)c1)C(=O)NCCN1CCOCC1`, the Inhibition is recorded as 0%.

In turn, `CC(C)C1=C[C@H]2C[C@]3(C4OCCO4)[C@@H]4CC[C@@H](C)[C@H]4C[C@@]2(COCc2cccc(C#N)c2)[C@]13C(=O)OC(c1ccccc1)c1ccccc1` displayed an Inhibition of 0%.

Turning to `CCOc1ccc(-c2nc(NC(=O)Cc3cccc(OC)c3)sc2C)cc1`, the Inhibition stood at 15%.

As to `COc1ccc2nccc(N3CCCN(CCNCc4ccc5c(n4)NC(=O)CS5)CC3)c2n1.Cl`, the Inhibition is reported as 8%.

For `CN1CCCN(c2ccnc3cc4c(cc23)N(C(=O)c2ccc(Cl)cc2)CC4)CC1.Cl`, the Inhibition was determined as 0%.

`COc1cc(Nc2nccc(Nc3ccc4c(C)n[nH]c4c3)n2)cc2ccccc12.Cl` registered an Inhibition of 13%.

In turn, `CS(=O)(=O)n1c(CN2CCN(c3ncc(C(F)(F)F)cc3Cl)CC2)nc2ccccc21` returned an Inhibition of 0%.

With `COc1ccc2nccc(N3CCC(CCNCc4cc5c(cn4)OCCO5)CC3)c2n1.Cl`, the Inhibition was found to be 18%.

For the compound `c1ccc(Oc2ccc(Nc3nc(NCCc4c[nH]cn4)nc(NC4CCCC4)n3)cc2)cc1`, the Inhibition was 0%.

For the compound `Cc1cc(N(CCO)CCCN2CCCCC2)nc(Nc2ccc(Cl)cc2)n1.Cl`, the Inhibition is listed as 12%.

Take `COc1cc2cc(C(=O)Nc3ccccc3)c(N)nc2cc1OC`: the Inhibition amounted to 0%.

As to `CCCNCc1ccc(-c2ccc(CN(C(=O)c3nn(-c4ccccc4)nc3C)C3CCOCC3)cc2)nc1.O=C(O)C(F)(F)F`, the Inhibition was 14%.

In turn, `CCc1cn2c3c(cc(C(=O)N[C@@H](Cc4cc(F)cc(F)c4)[C@H](O)CNC4CCCCC4)cc13)N(C)S(=O)(=O)CC2.O=CO` had an Inhibition of 9%.

In the case of `Cc1ccc2nc3sc(C(=O)NCCCN4CCC(N5CCCCC5)CC4)cc3cc2c1`, the Inhibition was found to be 11%.

Regarding `Cc1cc(NC(=O)c2cc(Br)ccc2Cl)n(-c2nc(C)c(C)c(=O)[nH]2)n1`, the Inhibition was found to be 54%.

On to `COc1cccc(CCNCc2ccc(-c3cccc(CNC4CCCC4)c3)cc2)c1.O=C(O)C(F)(F)F`, for which the Inhibition is 14%.

Compound `CC(C)(C)c1nn(-c2ccc(Cl)cc2)c2[nH]c(=O)c(CNCc3cccs3)cc12` gave an Inhibition of 5%.

As for `CCCNCc1ccc(-c2ccc(CN(CCOC)C(=O)CCC(=O)c3ccc(OC)c(F)c3)cc2)nc1.O=C(O)C(F)(F)F`, the Inhibition turned out to be 13%.

In the case of `CCN(CC)CCNc1c2ccc(Cl)cc2nc2ccc(OC)nc12.Cl`, the Inhibition was found to be 20%.

The compound `CN(C)Cc1cccc(CNC(=O)c2sccc2OCc2ccc(Cl)cc2)c1` returned an Inhibition of 7%.
